Compound activity deposited in PubChem by Broad Institute.
miR122 inh: miR-122 sensor activation. Huh7 psiCHECK-miR122 Renilla luciferase sensor, 48 h. activation, % at 12.5 µM. actives 0.14% (n = 340,000);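 active = mean activation of 30% or more, with every replicate also reaching 30%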;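 note: 0% = median of neutral control wells and 100% = median of positive control wells; higher luciferase signal means stronger suppression of miR-122 activity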
* = called active by the depositor. The entries come from a sample that favours hits as a whole.

SMILES	miR122 inh
C[C@@H]1CN([C@H](C)CO)S(=O)(=O)c2ccc(C#Cc3ccncc3)cc2O[C@@H]1CN(C)C(=O)c1ccncc1	15
Cc1noc(C)c1S(=O)(=O)N(C)C[C@@H]1Oc2c(NC(=O)c3cnccn3)cccc2C(=O)N([C@@H](C)CO)C[C@@H]1C	-166
CCCNC(=O)NC[C@H]1[C@@H](c2ccc(C3=CCCC3)cc2)[C@@H](CO)N1C(C)=O	-93
COc1ccccc1-c1ccc2c(c1)O[C@@H](CN(C)S(=O)(=O)c1ccc(C)cc1)[C@@H](C)CN([C@@H](C)CO)S2(=O)=O	-13
C[C@H]1CN([C@@H](C)CO)C(=O)c2cc(C#CCc3ccccc3)cnc2O[C@H]1CN(C)CC1CCOCC1	-1
COc1ccc(CN(C)C[C@@H]2OCCCC[C@H](C)Oc3ccc(NC(=O)Nc4ccc(C(F)(F)F)cc4)cc3C(=O)N([C@H](C)CO)C[C@H]2C)cc1	32*
COc1ccc(-c2cnc3c(c2)C(=O)N([C@@H](C)CO)C[C@H](C)[C@H](CN(C)C(=O)C2CCOCC2)O3)cc1	-6
COCC(=O)N(C)C[C@H]1Oc2cc(-c3ccc(C#N)cc3)ccc2S(=O)(=O)N([C@@H](C)CO)C[C@H]1C	51*
COc1ccc(C#Cc2ccc3c(c2)O[C@H](CN(C)C(=O)CN2CCOCC2)[C@H](C)CN([C@@H](C)CO)S3(=O)=O)cc1	54*
Cc1ccc(NC(=O)c2nc(C)n(-c3ccc([N+](=O)[O-])cc3)n2)cc1	43*
CCCC#Cc1ccc2c(c1)O[C@@H](CN(C)C(=O)CC)[C@H](C)CN([C@@H](C)CO)S2(=O)=O	-85
CC(C)C#Cc1cnc2c(c1)C(=O)N([C@H](C)CO)C[C@@H](C)[C@@H](CN(C)C(=O)CC1CC1)O2	1
CCCC(=O)Nc1ccc2c(c1)C(=O)N(C)[C@@H]1CC[C@H](CC(=O)NCC(F)(F)F)O[C@H]1CO2	37*
COc1ccccc1C(=O)Nc1ccc2c(c1)C(=O)N(C)[C@H]1CC[C@H](CC(=O)NCc3ccc(Cl)c(Cl)c3)O[C@@H]1CO2	-139
C[C@H](CO)N1C[C@H](C)[C@H](CN(C)C(=O)Nc2ccccc2)Oc2cc(-c3cccc(C(=O)N(C)C)c3)ccc2S1(=O)=O	4
C[C@@H](O)C#Cc1ccc2c(c1)O[C@H](CN(C)C)[C@@H](C)CN([C@@H](C)CO)S2(=O)=O	3
COc1ccc(-c2cnc3c(c2)C(=O)N([C@H](C)CO)C[C@@H](C)[C@H](CN(C)Cc2ccccn2)O3)cc1	-3
C[C@H](CO)N1C[C@H](C)[C@@H](CN(C)Cc2ccc(C(F)(F)F)cc2)Oc2c(NC(=O)c3nc4ccccc4s3)cccc2C1=O	-92
CN(C)CCNc1ncnc2c1sc1nc(-c3ccccc3)c3c(c12)CCCC3	35*
CC(C)CC#Cc1cnc2c(c1)C(=O)N([C@H](C)CO)C[C@H](C)[C@@H](CN(C)C(=O)C1CCCCC1)O2	-10
CO[C@H]1CN(C)C(=O)c2cc(NC(=O)Cc3ccccc3)ccc2OC[C@@H](C)N(C)C[C@@H]1C	1
C[C@@H]1CN([C@@H](C)CO)C(=O)c2cc(C#CCc3ccccc3)cnc2O[C@H]1CN(C)C(=O)C1CCCCC1	4
O=C(CCCCCN1C(=O)c2ccccc2C1=O)NCc1ccccn1	35*
COc1ccc(NC(=O)N(C)C[C@@H]2Oc3cc(C#CCC(C)C)ccc3S(=O)(=O)N([C@@H](C)CO)C[C@@H]2C)cc1	43*
C[C@@H]1CN([C@@H](C)CO)C(=O)Cc2cc(NC(=O)C3CCCCC3)ccc2O[C@H]1CN(C)Cc1ccncc1	3
SMILES	miR122 inh
COc1ccc(CN(C)C[C@H]2OCCCC[C@H](C)Oc3ccc(NC(=O)Nc4ccc(C(F)(F)F)cc4)cc3C(=O)N([C@@H](C)CO)C[C@@H]2C)cc1	31*
C[C@H](CO)N1C[C@H](C)[C@@H](CN(C)Cc2cncnc2)Oc2cc(-c3ccncc3)ccc2S1(=O)=O	-6
COc1ccccc1-c1ccc2c(c1)O[C@@H](CN(C)S(=O)(=O)c1ccc(C)cc1)[C@H](C)CN([C@H](C)CO)S2(=O)=O	0
C[C@@H]1CN([C@H](C)CO)S(=O)(=O)c2ccc(-c3ccc(C#N)cc3)cc2O[C@H]1CN(C)C(=O)C1CC1	-25
COCC(=O)N(C)C[C@@H]1Oc2cc(-c3cncnc3)ccc2S(=O)(=O)N([C@H](C)CO)C[C@H]1C	-3
C[C@H]1CN([C@@H](C)CO)C(=O)c2cc(-c3ccncc3)cnc2O[C@@H]1CN(C)C(=O)c1ccccc1F	-10
C[C@H]1CN([C@@H](C)CO)C(=O)c2cc(C#CC3(O)CCCC3)cnc2O[C@H]1CN(C)S(=O)(=O)c1cccc(F)c1	-4
C[C@@H]1CN([C@@H](C)CO)S(=O)(=O)c2ccc(Br)cc2O[C@@H]1CN(C)C(=O)CC1CC1	-7
C[C@H](CO)N1C[C@H](C)[C@@H](CN(C)C(=O)Cc2ccncc2)Oc2cc(-c3cncnc3)ccc2S1(=O)=O	1
COc1cccc(-c2cnc3c(c2)C(=O)N([C@@H](C)CO)C[C@H](C)[C@H](CN(C)Cc2ccccc2)O3)c1	-11
C[C@H]1CN([C@@H](C)CO)S(=O)(=O)c2ccc(/C=C/c3ccccc3)cc2O[C@H]1CN(C)C(=O)c1cccnc1	-11
CCOc1ccc(-c2cc(N)n(S(=O)(=O)c3ccc(OC)c(OC)c3)n2)cc1	-92
COc1ccc(NS(=O)(=O)c2ccc(OC)c3ccccc23)cn1	-356
CC(C)C#Cc1ccc2c(c1)O[C@H](CN(C)C(=O)c1ccncc1)[C@H](C)CN([C@@H](C)CO)S2(=O)=O	40*
COCC(=O)N(C)C[C@H]1Oc2cc(-c3ccccc3F)ccc2S(=O)(=O)N([C@H](C)CO)C[C@H]1C	46*
COCC#Cc1cnc2c(c1)C(=O)N([C@@H](C)CO)C[C@@H](C)[C@H](CN(C)Cc1ccccc1)O2	-4
COc1cccc(-c2cnc3c(c2)C(=O)N([C@@H](C)CO)C[C@@H](C)[C@H](CN(C)Cc2ccccc2)O3)c1	-7
CC(C)CC#Cc1cnc2c(c1)C(=O)N([C@H](C)CO)C[C@@H](C)[C@@H](CN(C)C(=O)Nc1ccccc1F)O2	-1
Cc1ccc(S(=O)(=O)N(C)C[C@@H]2Oc3cc(C#CC4CCCC4)ccc3S(=O)(=O)N([C@H](C)CO)C[C@H]2C)cc1	-3
C[C@H]1CN([C@@H](C)CO)C(=O)c2cc(-c3cccc(F)c3)cnc2O[C@@H]1CN(C)C(=O)C1CCOCC1	-3
COc1ccccc1S(=O)(=O)N(C)C[C@@H]1Oc2cc(/C=C/c3ccccc3)ccc2S(=O)(=O)N([C@H](C)CO)C[C@H]1C	-4
COc1cccc(C#Cc2cnc3c(c2)C(=O)N([C@H](C)CO)C[C@H](C)[C@@H](CN(C)C(=O)C2CCCCC2)O3)c1	-7
O=C(Nc1ccccc1)N1C[C@H]2[C@@H](c3ccccc31)[C@@H](CO)N2C(=O)c1ccccn1	-132
Cc1noc(C)c1S(=O)(=O)N(C)C[C@@H]1Oc2c(NC(=O)C3CCCCC3)cccc2C(=O)N([C@H](C)CO)C[C@@H]1C	-197
CN1C(=O)c2cc(NC(=O)c3cccs3)ccc2OC[C@H]2O[C@@H](CC(=O)N3CCCCC3)CC[C@H]21	37*
SMILES	miR122 inh
CCOC(=O)/C(C#N)=C1/C=CN(Cc2ccccc2)C=N1	33*
C[C@@H]1CN([C@@H](C)CO)S(=O)(=O)c2ccc(Br)cc2O[C@H]1CN(C)C(=O)c1ccc2c(c1)OCO2	-6
C[C@H](CO)N1C[C@H](C)[C@@H](CN(C)CC2CCOCC2)Oc2ncc(C#CCc3ccccc3)cc2C1=O	-6
C[C@H]1CN([C@@H](C)CO)C(=O)c2cccc(NC(=O)c3ccncc3)c2O[C@@H]1CN(C)CC1CCCCC1	-91
C[C@@H]1CN([C@@H](C)CO)S(=O)(=O)c2ccc(C#Cc3cccnc3)cc2O[C@@H]1CN(C)C(=O)C1CC1	-5
C[C@@H]1CN([C@@H](C)CO)C(=O)c2cc(/C=C/c3ccccc3)cnc2O[C@@H]1CN(C)C(=O)c1ccncc1	8
C[C@@H]1CN([C@@H](C)CO)C(=O)c2cc(C#CCN(C)C)cnc2O[C@H]1CN(C)C(=O)Cc1ccncc1	3
CNC[C@@H]1Oc2ncc(-c3ccc(C#N)cc3)cc2C(=O)N([C@H](C)CO)C[C@@H]1C	4
COc1ccc(CN(C(=O)c2ccc(-c3ccccc3)[nH]2)C(C(=O)NCC2CCCO2)c2ccc(C)o2)cc1 (stereo unspecified)	-230
C[C@H]1CN([C@@H](C)CO)S(=O)(=O)c2ccc(-c3ccncc3)cc2O[C@@H]1CN(C)C(=O)C1CC1	-9
